The source of these data is PubChem BioAssay AID1508625 (Wald Lab, School of Medicine, Case Western Reserve …, 2021).

The nature of this experiment: enhancers of NK cell killing of ovarian tumor cells, primary screen, imaging, OVCAR3, primary NK cells, calcein-AM imaging (AID 1508625).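 Further: compound given to NK cells 16 h before adding targets at 1.5 to 1 ratio.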 Conditions: OVCAR3 lysis by primary NK cells, at 5 µM; z-score: measured here: robust Z-score, single-point normalisation.

Molecules are shown by their SMILES.

Turning to `O=C(Nc1ccc(Cl)cc1)c1ccc(F)c(S(=O)(=O)N2CCOCC2)c1`, the corrected activity, negative = more killing is -4.69% and the z-score was -1.77.

Consider `Cc1ccc(C(=O)Nc2ccc3nn(-c4cccc(Cl)c4)nc3c2)cc1[N+](=O)[O-]`, for which the corrected activity, negative = more killing was -0.361% and the z-score was -0.128.

For the compound `Cn1c(=O)c2c(nc(Oc3ccc(Cl)cc3)n2Cc2ccccc2Br)n(C)c1=O`, the corrected activity, negative = more killing was -3.02% and the z-score is -0.9.

For the compound `CCOc1ccc2nc(SCC(=O)Nc3ccccc3Oc3ccccc3)sc2c1`, the corrected activity, negative = more killing is -3.99% and the z-score was -1.24.

Consider `COc1ccc(OC)c(C2NC(=S)NC(C)=C2C(=O)Nc2ccccc2)c1` (centres undefined), for which the corrected activity, negative = more killing was -2.97% and the z-score was -0.92.

As to `COCCN(CCOC)C(=O)c1cc2c(=O)n3ccccc3nc2s1`, the corrected activity, negative = more killing is -1.77% and the z-score was -0.502.

As to `O=C(CCCCCn1c(=S)[nH]c2cc3c(cc2c1=O)OCO3)N1CCN(c2ccc(Cl)cc2)CC1`, the corrected activity, negative = more killing is -2.25% and the z-score was -0.597.

For `Cc1cc(Br)ccc1NC(=O)Cn1cnc2sc(C)c(S(=O)(=O)N3CCN(C)CC3)c2c1=O`, the corrected activity, negative = more killing was -7.06% and the z-score is -1.76.

Take `CC(C)c1ccc(NC(=O)C2c3ccccc3C(=O)N(C)C2c2cccs2)cc1` (centres undefined): the corrected activity, negative = more killing is -7.64% and the z-score was -1.9.

Turning to `O=C(CC1Sc2ccccc2NC1=O)Nc1ccc2c(c1)OCO2` (centres undefined), the corrected activity, negative = more killing was -2.14% and the z-score was -0.818.

Consider `Cc1cc(C)n(C(=O)c2ccc(S(=O)(=O)N3CCCCCC3)cc2)n1`, for which the corrected activity, negative = more killing was -2.63% and the z-score was -1.46.

As for `O=C(Oc1ccccc1C(=S)N1CCOCC1)c1ccc(Br)cc1`, the corrected activity, negative = more killing is -4.68% and the z-score is -1.45.

In the case of `Cc1ccc(C(=O)Oc2cccc(C(=S)N3CCOCC3)c2)cc1`, the corrected activity, negative = more killing is 1.48% and the z-score is 0.458.

With `O=C(Cc1ccccc1)Nc1ccc2oc(-c3ccc(I)cc3)nc2c1`, the corrected activity, negative = more killing was -1.02% and the z-score was -0.361.

On to `COc1ccc2c(c1OC)C(=O)OC2CC(=O)c1ccc(C)cc1` (centres undefined), for which the corrected activity, negative = more killing was -8.12% and the z-score was -1.71.

Consider `CC1(C)NN=C(N)SC1=O`, for which the corrected activity, negative = more killing was -0.451% and the z-score is -0.14.

`COC(=O)c1ccc(C=NNc2nc(-c3ccc(Cl)cc3)cs2)cc1`: the corrected activity, negative = more killing was -2.03% and the z-score is -0.861.

As for `Cn1c2ccccc2c(=Nc2ccc(Br)cc2)c2ccccc21`, the corrected activity, negative = more killing was -4.16% and the z-score is -1.48.

`N#Cc1c(SCC(=O)c2ccccc2)nsc1SCC(=O)c1ccccc1`: the corrected activity, negative = more killing is -5.48% and the z-score was -2.94.

In the case of `S=C1CSc2ccccc2N1`, the corrected activity, negative = more killing was -1.4% and the z-score is -0.377.

Take `O=C(CSCc1ccccc1Cl)NCCc1ccc(Cl)cc1`: the corrected activity, negative = more killing is -1.86% and the z-score is -0.502.

On to `Cc1oc(-c2cccc(Br)c2)nc1CN1CCC(C(=O)NC(C)CCc2ccccc2)CC1` (centres undefined), for which the corrected activity, negative = more killing is -7.41% and the z-score is -2.
